Laboratory results: the supplement of paper PMC10849652
The full data set covers some 7,900 targets. This sample favours those with a hit. About 0.6% of all pairs of compound and target were hits. Unmarked numbers belong to inactive results.

Experiments:
Assay in all cases: log2 fold change, soluble protein after heating vs DMSO (PISA); higher = thermal stabilisation; K562 cells, 10 uM, 30 min; active = over 0.2 and 3.5 SD of the protein, either way, in both replicates (recomputed)
[1] = compound: CC1=C(C=C(C=C1)NC(=O)C2=CC(=CC=C2)C(C)(C)C#N)NC3=CC4=C(C=C3)N=CN(C4=O)C
Method in brief: (§1)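 Soluble protein was defined as the supernatant after 21,000xg for 90 min. It came from K562 cells at 2×10^6 cells/mL given 10 μM compound for 30 min, heated in aliquots for 3 min across 48°C-58°C, pooled, and extracted in PBS with 0.5% NP-40 at 4°C, and was quantified by TMTpro 16plex LC-MS/MS with equalised channel sums. Thermal stability against control samples, from duplicates, is reported as log2 fold change.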

[2] = compound: CC1=C(C=C(C=C1)NC(=O)C2=CC(=CC=C2)N(C)C)NC(=O)C3=CC=C(C=C3)O
Method in brief: as §1

[3] = compound: CC1=CC=C(C=C1)SC2=C3C=C(SC3=CN=C2)C(=O)N
Method in brief: as §1

[4] = compound: CC1=NC(=CC=C1)C2=C(N=C(N2)C(C)(C)C)C3=CC4=NC=CN=C4C=C3
Method in brief: as §1

[5] = compound: CCCCN(Cc1ccc(C(=O)NO)cc1)C(=O)Nc1ccccc1 [Nexturastat A]
Method in brief: as §1

[6] = compound: CCCS(=O)(=O)Nc1ccc(F)c(C(=O)c2c[nH]c3ncc(-c4ccc(Cl)cc4)cc23)c1F [vemurafenib]
Method in brief: as §1

[7] = compound: CCCS(=O)(=O)Nc1ccc(F)c(C(=O)c2c[nH]c3ncc(Cl)cc23)c1F
Method in brief: as §1

[8] = compound: CCCc1cc(C)[nH]c(=O)c1CNC(=O)c1cc(-c2ccnc(N3CCN(C)CC3)c2)cc2c1cnn2C(C)C
Method in brief: as §1

[9] = compound: CCN(CC)Cc1ccc2cc(COC(=O)Nc3ccc(C(=O)NO)cc3)ccc2c1 [givinostat]
Method in brief: as §1

[10] = compound: CCN(CCCOc1ccc2c(Nc3cc(CC(=O)Nc4cccc(F)c4)[nH]n3)ncnc2c1)CCOP(=O)(O)O [barasertib]
Method in brief: as §1

Chain of UniProt Q16401 (Q16401 whole entry, looked up): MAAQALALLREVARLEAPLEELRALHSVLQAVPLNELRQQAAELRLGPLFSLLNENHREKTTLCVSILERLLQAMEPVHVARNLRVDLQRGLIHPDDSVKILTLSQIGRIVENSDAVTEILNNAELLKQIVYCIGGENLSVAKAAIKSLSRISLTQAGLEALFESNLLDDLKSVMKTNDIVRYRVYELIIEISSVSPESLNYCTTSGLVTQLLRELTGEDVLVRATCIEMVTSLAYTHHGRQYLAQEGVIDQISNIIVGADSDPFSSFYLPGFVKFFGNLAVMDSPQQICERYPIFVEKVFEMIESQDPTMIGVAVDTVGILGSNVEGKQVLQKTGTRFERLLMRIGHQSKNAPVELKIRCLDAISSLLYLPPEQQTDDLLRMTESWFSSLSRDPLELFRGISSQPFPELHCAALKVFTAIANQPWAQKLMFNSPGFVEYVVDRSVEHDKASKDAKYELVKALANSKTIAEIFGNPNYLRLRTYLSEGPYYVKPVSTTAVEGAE
Chain of UniProt Q15172 (Q15172 whole entry, looked up): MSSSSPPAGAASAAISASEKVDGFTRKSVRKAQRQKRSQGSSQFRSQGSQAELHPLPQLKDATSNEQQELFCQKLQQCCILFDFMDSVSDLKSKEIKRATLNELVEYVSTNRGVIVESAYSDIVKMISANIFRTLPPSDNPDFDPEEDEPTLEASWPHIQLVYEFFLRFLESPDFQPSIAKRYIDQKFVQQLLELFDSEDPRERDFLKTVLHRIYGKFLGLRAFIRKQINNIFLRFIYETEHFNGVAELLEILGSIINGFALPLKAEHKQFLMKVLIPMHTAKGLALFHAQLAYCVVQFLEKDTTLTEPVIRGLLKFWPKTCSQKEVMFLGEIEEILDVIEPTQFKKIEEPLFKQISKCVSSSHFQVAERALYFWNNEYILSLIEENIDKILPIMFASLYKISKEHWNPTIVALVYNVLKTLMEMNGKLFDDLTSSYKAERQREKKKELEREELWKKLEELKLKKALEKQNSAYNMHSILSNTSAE
Chain of UniProt Q9NVM4 (Q9NVM4 whole entry, looked up): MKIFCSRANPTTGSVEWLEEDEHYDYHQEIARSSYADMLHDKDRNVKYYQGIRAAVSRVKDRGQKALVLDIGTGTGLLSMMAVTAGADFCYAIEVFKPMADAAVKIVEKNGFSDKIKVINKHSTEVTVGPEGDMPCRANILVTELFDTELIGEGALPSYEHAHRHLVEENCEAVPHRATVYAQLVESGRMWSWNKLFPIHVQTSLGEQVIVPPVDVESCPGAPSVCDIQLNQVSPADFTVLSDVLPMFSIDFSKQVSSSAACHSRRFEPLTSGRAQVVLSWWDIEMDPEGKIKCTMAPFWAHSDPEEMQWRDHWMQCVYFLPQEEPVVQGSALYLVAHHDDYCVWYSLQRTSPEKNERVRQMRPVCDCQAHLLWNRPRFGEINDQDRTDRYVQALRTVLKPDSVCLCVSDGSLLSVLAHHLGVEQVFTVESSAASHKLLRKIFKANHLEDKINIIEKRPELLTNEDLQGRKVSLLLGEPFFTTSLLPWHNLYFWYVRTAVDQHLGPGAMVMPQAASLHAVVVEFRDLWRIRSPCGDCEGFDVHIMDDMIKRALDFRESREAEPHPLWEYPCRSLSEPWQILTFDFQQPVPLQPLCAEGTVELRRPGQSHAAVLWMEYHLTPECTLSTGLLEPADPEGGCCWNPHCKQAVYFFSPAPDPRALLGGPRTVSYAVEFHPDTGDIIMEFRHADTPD
Chain of UniProt Q96A00 (Q96A00 whole entry, looked up): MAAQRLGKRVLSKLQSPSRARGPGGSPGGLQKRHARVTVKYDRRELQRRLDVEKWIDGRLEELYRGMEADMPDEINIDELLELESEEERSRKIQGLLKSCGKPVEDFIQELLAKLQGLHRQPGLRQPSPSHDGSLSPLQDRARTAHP
Chain of UniProt Q5JVF3 (Q5JVF3 whole entry, looked up): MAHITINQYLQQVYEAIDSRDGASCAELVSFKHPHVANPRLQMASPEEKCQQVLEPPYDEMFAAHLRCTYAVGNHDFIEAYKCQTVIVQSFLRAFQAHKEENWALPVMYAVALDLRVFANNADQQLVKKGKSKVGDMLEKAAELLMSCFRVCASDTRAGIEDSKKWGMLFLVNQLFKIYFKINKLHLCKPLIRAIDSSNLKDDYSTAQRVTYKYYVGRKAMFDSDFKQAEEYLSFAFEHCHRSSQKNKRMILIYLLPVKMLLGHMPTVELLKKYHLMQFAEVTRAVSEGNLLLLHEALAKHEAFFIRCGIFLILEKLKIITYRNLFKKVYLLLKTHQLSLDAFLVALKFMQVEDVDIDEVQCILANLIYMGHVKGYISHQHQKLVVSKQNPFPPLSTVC
Chain of UniProt Q6WKZ4 (Q6WKZ4 whole entry, looked up): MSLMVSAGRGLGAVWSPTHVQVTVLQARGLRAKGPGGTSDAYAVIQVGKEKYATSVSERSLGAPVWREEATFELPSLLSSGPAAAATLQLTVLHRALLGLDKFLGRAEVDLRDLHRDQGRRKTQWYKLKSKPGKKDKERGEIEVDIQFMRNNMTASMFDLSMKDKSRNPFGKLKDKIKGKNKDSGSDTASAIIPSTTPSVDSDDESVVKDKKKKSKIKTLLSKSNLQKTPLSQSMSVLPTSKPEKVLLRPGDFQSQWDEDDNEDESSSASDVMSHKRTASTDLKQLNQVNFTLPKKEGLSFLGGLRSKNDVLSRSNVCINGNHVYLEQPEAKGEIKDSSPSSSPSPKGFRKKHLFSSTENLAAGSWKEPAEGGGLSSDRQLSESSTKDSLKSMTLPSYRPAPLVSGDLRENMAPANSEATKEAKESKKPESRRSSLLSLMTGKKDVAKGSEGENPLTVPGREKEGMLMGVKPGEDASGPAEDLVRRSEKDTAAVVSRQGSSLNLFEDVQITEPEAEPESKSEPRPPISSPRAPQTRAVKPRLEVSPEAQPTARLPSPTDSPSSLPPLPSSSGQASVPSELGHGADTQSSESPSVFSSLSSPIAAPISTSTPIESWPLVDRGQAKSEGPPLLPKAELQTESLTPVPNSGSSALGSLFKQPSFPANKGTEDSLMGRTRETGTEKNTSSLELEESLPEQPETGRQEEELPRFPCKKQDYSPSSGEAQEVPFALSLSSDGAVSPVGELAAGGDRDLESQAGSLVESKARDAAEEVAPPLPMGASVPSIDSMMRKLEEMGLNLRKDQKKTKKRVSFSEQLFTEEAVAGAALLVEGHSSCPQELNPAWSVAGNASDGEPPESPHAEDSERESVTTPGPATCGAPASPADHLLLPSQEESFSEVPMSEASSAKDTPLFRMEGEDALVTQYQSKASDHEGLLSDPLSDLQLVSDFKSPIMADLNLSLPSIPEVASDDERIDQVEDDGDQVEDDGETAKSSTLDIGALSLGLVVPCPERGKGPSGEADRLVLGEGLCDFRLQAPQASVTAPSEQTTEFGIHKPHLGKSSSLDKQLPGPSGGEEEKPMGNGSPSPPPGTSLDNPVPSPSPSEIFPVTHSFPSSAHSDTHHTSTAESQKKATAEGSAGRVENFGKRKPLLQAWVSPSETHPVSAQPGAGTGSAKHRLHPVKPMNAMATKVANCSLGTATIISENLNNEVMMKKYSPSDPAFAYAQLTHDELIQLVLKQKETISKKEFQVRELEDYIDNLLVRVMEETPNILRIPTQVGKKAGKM
Chain of UniProt Q13356 (Q13356 whole entry, looked up): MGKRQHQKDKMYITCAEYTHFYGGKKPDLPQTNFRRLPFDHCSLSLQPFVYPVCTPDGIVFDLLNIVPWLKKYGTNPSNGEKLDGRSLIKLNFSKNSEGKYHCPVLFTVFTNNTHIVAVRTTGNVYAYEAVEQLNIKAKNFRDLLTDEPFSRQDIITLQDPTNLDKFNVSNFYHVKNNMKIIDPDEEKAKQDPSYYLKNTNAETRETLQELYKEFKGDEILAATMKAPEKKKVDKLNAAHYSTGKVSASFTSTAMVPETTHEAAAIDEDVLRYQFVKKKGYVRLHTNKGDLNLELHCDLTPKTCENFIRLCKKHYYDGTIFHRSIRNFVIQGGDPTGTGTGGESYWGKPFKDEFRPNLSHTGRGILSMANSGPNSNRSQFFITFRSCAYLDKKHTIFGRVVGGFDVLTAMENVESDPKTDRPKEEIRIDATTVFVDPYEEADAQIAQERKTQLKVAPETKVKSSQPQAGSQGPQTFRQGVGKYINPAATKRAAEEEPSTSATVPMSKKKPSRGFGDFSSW
Chain of UniProt O96013 (O96013 whole entry, looked up): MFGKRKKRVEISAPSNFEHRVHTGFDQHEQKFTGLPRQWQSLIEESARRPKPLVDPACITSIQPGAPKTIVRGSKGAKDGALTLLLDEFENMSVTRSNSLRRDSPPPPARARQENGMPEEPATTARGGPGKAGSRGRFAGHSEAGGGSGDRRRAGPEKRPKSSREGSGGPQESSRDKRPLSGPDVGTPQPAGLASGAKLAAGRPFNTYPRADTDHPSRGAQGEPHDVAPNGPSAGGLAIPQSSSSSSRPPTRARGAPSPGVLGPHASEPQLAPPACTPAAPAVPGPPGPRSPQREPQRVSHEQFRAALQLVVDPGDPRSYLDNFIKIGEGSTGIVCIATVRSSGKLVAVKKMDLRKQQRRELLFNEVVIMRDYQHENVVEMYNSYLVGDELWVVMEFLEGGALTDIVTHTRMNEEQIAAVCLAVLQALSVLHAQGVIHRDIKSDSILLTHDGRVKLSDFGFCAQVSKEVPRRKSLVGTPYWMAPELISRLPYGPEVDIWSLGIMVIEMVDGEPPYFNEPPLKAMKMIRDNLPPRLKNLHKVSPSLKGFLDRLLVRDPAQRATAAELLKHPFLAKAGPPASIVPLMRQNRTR
Chain of UniProt Q15004 (Q15004 whole entry, looked up): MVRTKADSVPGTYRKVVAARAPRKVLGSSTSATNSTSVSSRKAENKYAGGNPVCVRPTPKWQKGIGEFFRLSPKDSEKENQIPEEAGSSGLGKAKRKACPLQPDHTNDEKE
Chain of UniProt Q15121 (Q15121 whole entry, looked up): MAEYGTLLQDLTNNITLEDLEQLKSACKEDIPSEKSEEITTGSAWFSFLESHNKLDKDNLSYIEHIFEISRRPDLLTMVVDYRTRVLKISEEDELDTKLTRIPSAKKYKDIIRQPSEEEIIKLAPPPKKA

Target	log2 fold change [1]	log2 fold change [2]	log2 fold change [3]	log2 fold change [4]	log2 fold change [5]	log2 fold change [6]	log2 fold change [7]	log2 fold change [8]	log2 fold change [9]	log2 fold change [10]
PTRH2 (UniProt Q9Y3E5)	0.009	-0.007	0.032	0.144	-0.078	-0.05	-0.009	-0.025	-0.064	-0.022
PPP1R14A (UniProt Q96A00)	-0.002	-0.04	0.004	0.051	-0.006	-0.005	-0.054	0.062	-0.004	0.013
PRMT7 (UniProt Q9NVM4)	0.056	-0.197	0.065	-0.055	-0.003	-0.03	0.145	-0.014	0.042	0.023
POLD3 (UniProt Q15054)	-0.131	-0.055	0.03	0.007	-0.115	0.082	0.049	0.065	0.018	0.006
PDS5A (UniProt Q29RF7)	0.093	-0.109	0.012	0.12	0.057	0.143	0.294	0	0.208	0.275
PPIL2 (UniProt Q13356)	0.005	-0.084	0.04	0.023	-0.059	0.113	0.123	0.016	0.123	0.073
PPP1R35 (UniProt Q8TAP8)	-0.011	0.065	0.025	0.034	-0.009	-0.049	0.008	-0.027	0.112	-0.074
POLR2D (UniProt O15514)	-0.022	-0.005	0.002	0.004	0.027	0.046	-0.006	-0.014	-0.267	-0.031
PPP2R5A (UniProt Q15172)	-0.014	-0.039	0.032	0.051	-0.017	0.061	0.146	-0.003	0.026	0.002
PPIL4 (UniProt Q8WUA2)	0.006	-0.02	-0.06	-0.007	0.145	0.001	0	0.04	0.045	0
PC (UniProt P11498)	0.07	-0.103	0.038	0.012	-0.07	0	0.032	0.039	0.022	0.009
RAB11FIP1 (UniProt Q6WKZ4)	-0.009	0.001	0.015	-0.018	0.034	0.006	0.063	0.009	0.015	0.014
PELO (UniProt Q9BRX2)	-0.005	-0.051	0.042	-0.039	0.161	-0.13	0.007	0.055	0.192	0.045
PLBD1 (UniProt Q6P4A8)	0.005	-0.023	0.032	-0.039	0.005	0.069	-0.014	0.006	-0.013	0.027
PDE12 (UniProt Q6L8Q7)	0.049	0.006	0.024	0.026	-0.064	-0.006	0.03	-0.01	-0.027	0.014
PEA15 isoform 2 (UniProt Q15121)	0.004	-0.039	0.042	-0.008	-0.071	0.002	0.122	-0.003	0.003	0.082
PMPCB (UniProt O75439)	0.012	-0.063	-0.009	0.03	-0.07	0.06	-0.019	-0.015	-0.042	0.01
PRKCQ (UniProt Q04759)	0.013	-0.043	0.073	-0.004	-0.055	0.015	0.065	-0.065	0.052	0.03
PRIM2 (UniProt P49643)	-0.028	-0.018	-0.019	0.054	0.017	0.054	0.03	0.023	0.085	0.08
PMPCA (UniProt Q10713)	0.046	-0.049	0.014	0.006	-0.102	0.025	0.037	-0.006	-0.019	-0.027
PPOX (UniProt P50336)	0.402	-0.014	0.043	0.099	-0.232	0.065	0.046	0.184	-0.063	0
PIK3C3 (UniProt Q8NEB9)	0.003	0.015	-0.046	-0.085	0.54 (active)	-0.001	0.02	-0.051	0.088	-0.015
PCID2 (UniProt Q5JVF3)	0.024	-0.026	-0.066	0.033	0.153	0.069	0.202	0.071	0.114	-0.016
PTPN23 (UniProt Q9H3S7)	-0.062	-0.049	-0.009	0.002	-0.015	0.025	0.051	0.088	0.107	0.047
PSMD5 (UniProt Q16401)	-0.009	-0.001	0.023	0.027	-0.01	0.015	0.047	0.003	-0.007	0.027
PCLAF (UniProt Q15004)	-0.119	0.031	-0.014	-0.009	-0.002	-0.097	-0.083	0.115	-0.061	-0.007
PIP4K2C (UniProt Q8TBX8)	-0.003	-0.06	0.073	0.007	-0.046	-0.035	0	-0.029	-0.047	-0.016
PAK4 (UniProt O96013)	-0.154	0.06	-0.017	-0.017	-0.027	-0.035	-0.026	-0.141	-0.01	0.027
PLCB3 (UniProt Q01970)	0.033	-0.04	0.021	0.033	-0.019	0.024	0.045	-0.032	-0.014	0.018
PRKCB isoform 2 (UniProt P05771)	0.005	-0.014	-0.003	0.01	-0.01	0.009	-0.007	0.002	0.001	0.015
